The record followed here is PubChem BioAssay.

The nature of assay [1]: growth inhibition of DIPG glioma cells, dose response, cell-based, SU-DIPG-XVII, MIPE5.0, CellTiter-Glo, qHTS (AID 1347060; cut-off not given, nearly all actives have AC50 up to about 26 µM;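 further: cells exposed to compound for 48 hours before viability readout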). The settings on record: SU-DIPG-XVII viability, CellTiter-Glo ATP luminescence.
Assay [2] can be described thus: growth inhibition of DIPG glioma cells, dose response, cell-based, SU-DIPG-XIII, MIPE4.0, CellTiter-Glo, qHTS (AID 1347061; cut-off not given, nearly all actives have AC50 up to about 37 µM;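 further: cells exposed to compound for 48 hours before readout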). The settings on record: SU-DIPG-XIII viability, CellTiter-Glo ATP luminescence. In general terms: ATP-based viability assays read luminescence as a measure of living cells.
Assay [3] is described as follows: growth inhibition of DIPG glioma cells, dose response, cell-based, JHH-DIPG-1, MIPE4.0, CellTiter-Glo, qHTS (AID 1347062; cut-off not given, nearly all actives have AC50 up to about 27 µM;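 further: cells exposed to compound for two days before readout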). The settings on record: JHH-DIPG-1 viability, CellTiter-Glo ATP luminescence.
Assay [4] in a line: growth inhibition of DIPG glioma cells, dose response, cell-based, SU-DIPG-IV, MIPE4.0, CellTiter-Glo, qHTS (AID 1347063; cut-off not given, nearly all actives have AC50 up to about 30 µM;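 further: compound exposure lasted 48 hours before the viability readout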). The settings on record: SU-DIPG-IV viability, CellTiter-Glo ATP luminescence.
Assay [5] is described as follows: growth inhibition of DIPG glioma cells, dose response, cell-based, SU-DIPG-XIII, MIPE5.0, CellTiter-Glo, qHTS (AID 1347064; cut-off not given, nearly all actives have AC50 up to about 23 µM;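 further: cells exposed to compound for 48 hours before the viability read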). The settings on record: SU-DIPG-XIII viability, CellTiter-Glo ATP luminescence.
Assay [6] is described as follows: SU-DIPG-VI glioma cell viability, MIPE4.0 library, CellTiter-Glo luminescence, qHTS (AID 1347066; cut-off not given, nearly all actives have AC50 up to about 30 µM;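 further: cells exposed to compound for 48 hours before readout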). The settings on record: CellTiter-Glo ATP luminescence.
Assay [7] is described as follows: JHH-DIPG-1 glioma cell viability, MIPE5.0 library, CellTiter-Glo luminescence, qHTS (AID 1347067; cut-off not given, nearly all actives have AC50 up to about 26 µM;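 further: cells exposed to compound for 48 hours before readout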). The settings on record: JHH-DIPG-1 glioma viability, CellTiter-Glo ATP luminescence.
The nature of assay [8]: SU-DIPG-XXV glioma cell viability, MIPE5.0 library, qHTS (AID 1347068; cut-off not given, nearly all actives have IC50 up to about 30 µM;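 on IC50: cells exposed to compound for 48 hours before viability readout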).
Assay [9] can be described thus: sensitizers of A549 cells to miR-34 induction, primary screen, imaging, A549 dox-inducible miR-34, nuclei and caspase counts (AID 1347080;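 active means compounds whose cell count with miR-34 switched on is under 0.7 times the count with it off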). The settings on record: A549 miR-34 inducible, Hoechst nuclei count, 48 h.
The nature of assay [10]: survival rescue of mitochondrial mutant cells in low glucose, primary screen, MELAS cybrids, Rieske KO mouse fibroblasts, CellTiter-Glo (AID 1508586;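 active means mean z-score across replicates of 1.96 or higher in either the MELAS or the Rieske mutant cell line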;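 further: z relative to plate mean and SD of compound and empty wells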).
Assay [11] is described as follows: viability loss in pontine glioma line – cell-based, SU-DIPG-XXV, MIPE5.0, CellTiter-Glo, qHTS, dose response (AID 1347065; cut-off not given, nearly all actives have AC50 up to about 26 µM;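 further: cells exposed to compound for 48 hours before ATP readout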). The settings on record: CellTiter-Glo ATP luminescence.
Assay [12] is described as follows: modifiers of HSF1 nuclear foci, imaging, Selleck Cancer Library (AID 1347162; in the data active means plate-normalised HSF1 focus index below about 0.46). The settings on record: human cells, at 10 µM; SSMD: measured here: HSF1 foci SSMD mean; cell count: measured here: cell number; plate-normalised HSF1 focus index: stronger effect = lower value.
Assay [13] can be described thus: ovarian cancer cell viability with rucaparib, profiling panel, oncology-focused library, rucaparib conditional (AID 1508598). The settings on record: patient-derived ovarian cancer cells, CellTiter-Glo viability, 144 h, stronger effect = lower value.
Setting [14] is: stronger effect = lower value, cell number ratio, induced over uninduced.
The mark [15] stands for this setting: measured here: relative caspase fold change +Dox/-Dox.
Setting [16] is: measured here: total cells with miR-34 induction, stronger effect = lower value.
Where [17] appears, read: measured here: total cells without miR-34 induction.
Where [18] appears, read: MELAS cybrid survival, CellTiter-Glo 48 h, stronger effect = higher value.
Setting [19] is: Rieske KO mouse fibroblast survival, CellTiter-Glo 72 h.

Structures are written as SMILES. Results filed as inconclusive are left out. Calls of active or inactive are those of the source.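 How the source made its calls, unless noted: active means normalized viability below 100% at a tested concentration; inactive means the rest.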

As usually defined, the AC50 is the midpoint of the concentration-response curve, whichever way the signal moves. In the case of `Cc1ccc(C(=O)Nc2cccc(C(F)(F)F)c2)cc1Nc1nc(-c2cccnc2)nc2c1cnn2C`, the half-maximal activity concentration (AC50) in assay [1] is 16600 nM (active); in [3], 18700 nM (active); in [4], 16600 nM (active); in [5] it was 18600 nM (active); in [6], 23500 nM (active); in [7], 20900 nM (active). In addition, the molecule was called inactive in assay [2] and in [8]. The fold change in [9] (setting [14]) was 1.02 (inactive); in [9] (setting [15]), 1.01. Also, the cell count in assay [9] (setting [16]) is 4020; in [9] (setting [17]) it was 3950. In addition, the z-score is -0.539 in assay [10] (setting [18]) and 2.14 in [10] (setting [19]).
`Cn1c(=O)n(-c2ccc(C(C)(C)C#N)cc2)c2c3cc(-c4cnc5ccccc5c4)ccc3ncc21`: the AC50 in [1] was 481 nM (active); in assay [2], 2640 nM (active); in [3], 4180 nM (active); in [4], 23.5 nM (active); in [5] it was 855 nM (active); in assay [11], 135 nM (active). In addition, the concentration at half-maximal activity (AC50) in [7] was 855 nM (active). The same molecule came in with an SSMD in assay [12] of -0.518. In addition, in assay [12], the cell count was found to be 7130. Further, the plate-normalised HSF1 focus index in assay [12] is 0.984 (inactive).
The IC50 is the concentration needed to halve the response being measured. As to `Cc1nc(N)ncc1-c1nc(N2CCOCC2)c2sc(C(C)(C)O)cc2n1`, the concentration at half-maximal activity (AC50) in assay [1] was 1660 nM (active); in [2], 7430 nM (active); in assay [3], 1320 nM (active); in assay [4], 332 nM (active); in assay [5], 3320 nM (active); in assay [11] it was 1050 nM (active). Moreover, the 50% inhibitory concentration (IC50) in assay [8] is 4680 nM (active).
A word on the viability: it is a read-out of living cells in per cent, often relative to untreated cells. `Cn1cc(CNCC2CCN(c3ncc(C(=O)NO)cn3)CC2)c2ccccc21`: the AC50 is 417 nM (active) in assay [1]; 2640 nM (active) in assay [2]; 332 nM (active) in [3]; 418 nM (active) in assay [4]; 209 nM (active) in [5]; 132 nM (active) in assay [11]. Moreover, in [7], the AC50 was 209 nM (active). In addition, the fold change in assay [9] (setting [14]) was 0.846 (inactive); in [9] (setting [15]) it was 0.734. Also, the cell count turned out to be 984 in assay [9] (setting [16]) and 1160 in assay [9] (setting [17]). For the same molecule, the z-score in assay [10] (setting [18]) was -0.103 (inactive); in assay [10] (setting [19]), -2.7. Further, the viability in [13] (at 0.000305 µM, OCI-C5x cells, with rucaparib 10 µM, 100% = cells with rucaparib alone) was 126% (inactive); in [13] (at 0.000305 µM, OCI-C5x cells, without rucaparib) it was 118% (inactive); in [13] (at 0.000305 µM, OCI-P5x cells, with rucaparib 20 µM, 100% = cells with rucaparib alone) it was 95.4% (active); in [13] (at 0.000305 µM, OCI-P5x cells, without rucaparib), 92.2% (active); in assay [13] (at 0.00122 µM, OCI-C5x cells, with rucaparib 10 µM, 100% = cells with rucaparib alone) it was 125% (inactive); in assay [13] (at 0.00122 µM, OCI-C5x cells, without rucaparib) it was 133% (inactive). The viability in assay [13] (at 0.00122 µM, OCI-P5x cells, with rucaparib 20 µM, 100% = cells with rucaparib alone) is 104% (inactive); in [13] (at 0.00122 µM, OCI-P5x cells, without rucaparib), 95.8% (active); in assay [13] (at 0.00488 µM, OCI-C5x cells, with rucaparib 10 µM, 100% = cells with rucaparib alone), 116% (inactive); in [13] (at 0.00488 µM, OCI-C5x cells, without rucaparib), 138% (inactive); in assay [13] (at 0.00488 µM, OCI-P5x cells, with rucaparib 20 µM, 100% = cells with rucaparib alone), 76.6% (active); in [13] (at 0.00488 µM, OCI-P5x cells, without rucaparib) it was 85.4% (active). For the same molecule, the viability in [13] (at 0.0195 µM, OCI-C5x cells, with rucaparib 10 µM, 100% = cells with rucaparib alone) is 96.2% (active); in assay [13] (at 0.0195 µM, OCI-C5x cells, without rucaparib), 99.7% (active); in assay [13] (at 0.0195 µM, OCI-P5x cells, with rucaparib 20 µM, 100% = cells with rucaparib alone), 32.6% (active); in assay [13] (at 0.0195 µM, OCI-P5x cells, without rucaparib), 51.7% (active); in assay [13] (at 0.0781 µM, OCI-C5x cells, with rucaparib 10 µM, 100% = cells with rucaparib alone), 7.04% (active); in [13] (at 0.0781 µM, OCI-C5x cells, without rucaparib), 7.55% (active). Besides, the viability in [13] (at 0.0781 µM, OCI-P5x cells, with rucaparib 20 µM, 100% = cells with rucaparib alone) is 3.73% (active); in [13] (at 0.0781 µM, OCI-P5x cells, without rucaparib) it was 9.01% (active); in assay [13] (at 0.313 µM, OCI-C5x cells, with rucaparib 10 µM, 100% = cells with rucaparib alone), 5.05% (active); in assay [13] (at 0.313 µM, OCI-C5x cells, without rucaparib), 5.83% (active); in [13] (at 0.313 µM, OCI-P5x cells, with rucaparib 20 µM, 100% = cells with rucaparib alone), 1.63% (active); in [13] (at 0.313 µM, OCI-P5x cells, without rucaparib), 1.83% (active). Further, the viability in [13] (at 1.25 µM, OCI-C5x cells, with rucaparib 10 µM, 100% = cells with rucaparib alone) is 3.87% (active); in [13] (at 1.25 µM, OCI-C5x cells, without rucaparib), 5.39% (active); in assay [13] (at 1.25 µM, OCI-P5x cells, with rucaparib 20 µM, 100% = cells with rucaparib alone), 1.03% (active); in assay [13] (at 1.25 µM, OCI-P5x cells, without rucaparib), 0.724% (active); in [13] (at 5 µM, OCI-C5x cells, with rucaparib 10 µM, 100% = cells with rucaparib alone), 4.54% (active); in assay [13] (at 5 µM, OCI-C5x cells, without rucaparib), 5.34% (active). Besides, the viability is 1.24% (active) in assay [13] (at 5 µM, OCI-P5x cells, with rucaparib 20 µM, 100% = cells with rucaparib alone) and 1.13% (active) in assay [13] (at 5 µM, OCI-P5x cells, without rucaparib).
